SMILES strings stand for the structures. Unmarked numbers belong to inactive results. Results filed as inconclusive are left out. Active and inactive are the calls of the source. Unless noted, calls come from the whole dose curve; as a rule, active = well fitted curve in the direction sought with a large enough effect; inconclusive = small, poorly fitted or top-dose-only effect, or another doubt; inactive = no such curve, though single readings can be large; an effect the other way counts as inactive or inconclusive.

Assay [1] is described as follows: Cell Viability - BJ (AID 421; calls by dose curve;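 note: potency is the fitted concentration of half-maximal effect; cells exposed to compound for 40 hours at 37 °C before readout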). Particulars: BJ fibroblast viability, qHTS. An outline of the steps: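 Luminescent ATP signal (CellTiter-Glo, 20 min at room temperature) served as the read-out of viable BJ cells after 40 hours of compound treatment. Responses were scaled between DMSO and 100 uM tamoxifen, and AC50 values were obtained by Hill modeling.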
A short description of assay [2]: Cell Viability - Jurkat (AID 426;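 active = dose-dependent loss of cell ATP signal giving a full or clear fitted curve, ranked by lower potency value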;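 note: potency is the fitted concentration of half-maximal effect; cells exposed to compound for 40 hours at 37 °C before ATP read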). Particulars: qHTS. An outline of the steps: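 Cytotoxicity was scored as loss of cellular ATP, measured by luciferase-based luminescence, in Jurkat clone E6-1 cells after 40 h compound treatment; tamoxifen and doxorubicin served as positive controls.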
Assay [3] can be described thus: Cell Viability - HepG2 (AID 433; calls by dose curve; note: potency is the fitted concentration of half-maximal effect). The settings on record: qHTS. An outline of the steps: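 HepG2 cells, 1500 per well, treated 40 hr at 37 °C in complete medium; viability from intracellular ATP by CellTiter-Glo luminescence. Normalized to DMSO and 100 uM tamoxifen; AC50 from Hill fit of qHTS concentration-response.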
Assay [4] in a line: Cell Viability - MRC5 (AID 434; calls by dose curve;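 note: potency is the fitted concentration of half-maximal effect; cells exposed to compound for 40 hours at 37 °C; potency reflects cytotoxicity seen as loss of intracellular ATP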). Particulars: MRC5 lung fibroblast viability, qHTS. An outline of the steps:
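AC50 values come from Hill-equation fits of intracellular ATP loss, measured by CellTiter-Glo luminescence. Normal lung fibroblasts (MRC5) had 40 hr compound treatment at 37 C, normalized between DMSO and 100 uM tamoxifen.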

Assay [5] can be described thus: Cell Viability - N2a (AID 540).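 Note: cells exposed to compound for 40 h at 37 °C; plate controls were DMSO alone for no effect and tamoxifen control for full effect; nearly all actives have a fitted effect of over 45% in size.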 Particulars: N2a mouse neuroblastoma cell viability; at 92.2 µM (top of the series). A digest of the protocol:
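In this qHTS cytotoxicity screen, ATP-dependent luciferase luminescence reports viable N2a cells after a 40 hr compound exposure in complete culture medium. Potencies are AC50 values from standard Hill equation fits.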

Assay [6] is described as follows: Cell Viability - HUV-EC-C (AID 542). Note: % is set by controls: 0 for no effect and ±100 for the full control effect; nearly all actives have a fitted effect of over 35% in size. An outline of the steps: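 Concentration-dependent ATP loss in HUV-EC-C cells is the measure. Exposure lasts 40 hr at 37 °C; luminescence follows CellTiter-Glo addition, and Hill fits give AC50.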
Assay [7] is described as follows: Cell Viability - Mesenchymal (AID 546).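 Note: cells exposed to compound for 40 hours before reading; 0% = DMSO only and -100% = 100 µM tamoxifen.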 An outline of the steps:
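CellTiter-Glo luminescence (intracellular ATP, 20 min room temperature) after 40 hr compound exposure at 37 °C of 1000 glomerulus-derived human kidney mesenchymal cells/well; AC50 values obtained by fitting qHTS concentration-response data to the Hill equation.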

A short description of assay [8]: Cellular Toxicity (caspase-3) HepG2 (AID 654).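 Note: cells exposed to compound for 16 hours before reading; 0% = DMSO alone and 100% = caspase signal from 100 µM tamoxifen.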 An outline of the steps: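 Concentration-response AC50 values reflect caspase-3/7 induction in HepG2 cells after 16 hours of compound exposure, quantified by luminescence from liberated aminoluciferin and referenced to 100 uM tamoxifen as full stimulation.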
Assay [9] can be described thus: Cellular Toxicity (caspase-3) HUV-EC-C (AID 656).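 Note: 0% = DMSO basal and 100% = 100 µM tamoxifen.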 An outline of the steps: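 HUV-EC-C cells (1000/well) in complete medium, compound-treated 16 h at 37 °C; caspase-3/7 activity read by Caspase-Glo 3/7 luminescence. Normalized to DMSO (basal) and 100 uM tamoxifen (100%); AC50 from Hill-equation concentration-response fits.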
Assay [10] in a line: Cellular Toxicity (caspase-3) SHSY5Y (AID 657). A digest of the protocol: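 SH-SY5Y human neuroblastoma cells, 1500/well, exposed to compound for 16 hours at 37 °C in complete medium. Caspase-3/7 activity read by Caspase-Glo luminescence after 1 hr at room temperature, normalized to DMSO and 10 uM staurosporine; AC50 from Hill fit.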
Assay [11] is described as follows: Cellular Toxicity (caspase-3) BJ (AID 658).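 Note: 0% = DMSO basal and 100% = 10 µM staurosporine.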 A digest of the protocol:
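Caspase-Glo 3/7 luminescence, read 1 hr after reagent at room temperature, in normal BJ fibroblasts exposed 16 hours at 37 °C. AC50 values from Hill-equation concentration-response, scaled between DMSO basal and 10 uM staurosporine as 100%.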

Assay [12] can be described thus: Cellular Toxicity (caspase-3) MRC-5 (AID 659).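 Note: 0% = DMSO basal and 100% = 10 µM staurosporine.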 An outline of the steps: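 Luminescent Caspase-Glo 3/7 read-out (1 h, room temperature) after a 16 h, 37 °C compound exposure of MRC-5 lung fibroblasts at 1500 cells/well. Concentration-response AC50 from Hill equation; 0% DMSO, 100% 10 uM staurosporine.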
Assay [13] can be described thus: Cellular Toxicity (caspase-3) SK-N-SH (AID 661).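 Note: 0% = DMSO basal and 100% = 10 µM staurosporine.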 A digest of the protocol: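 Apoptosis readout in SK-N-SH neuroblastoma: Caspase-Glo 3/7 luminescence following 16 hr treatment in complete culture medium. Normalization used DMSO and 10 uM staurosporine controls.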
Assay [14] in a line: Cellular Toxicity (caspase-3) H-4-II-E (AID 663).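 Note: cells exposed to compound for 16 hr before readout; 0% = DMSO basal and 100% = 100 µM tamoxifen.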 An outline of the steps:
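Caspase 3/7 activation measured by luminescent aminoluciferin substrate cleavage after 16 hr compound treatment of H-4-II-E cells in complete medium. Increase normalized between DMSO (basal) and 100 uM tamoxifen (100%); Hill-equation AC50 from concentration-response.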

Assay [15] can be described thus: Cellular Toxicity (caspase-3) Hek293 (AID 664).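 Note: cells exposed to compound for 16 h at 37 °C before readout.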 A digest of the protocol:
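Apoptosis readout: Caspase-Glo 3/7 signal in human HEK293 cells following 16-hour compound incubation. Responses scaled between DMSO baseline and 100 uM tamoxifen.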

Assay [16] is described as follows: Cellular Toxicity (caspase-3) N2a (AID 665).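 Note: compound exposure lasted 16 h at 37 °C before readout.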 A digest of the protocol: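 Concentration-response qHTS: compound-induced caspase-3/7 luminescence in N2a cells (16 h, 37 °C), relative to DMSO and 10 uM staurosporine controls; AC50 obtained using the standard Hill equation.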
Assay [17] is described as follows: Cellular Toxicity (caspase-3) NIH 3T3 (AID 666).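 Note: 0% = DMSO basal and 100% = 100 µM tamoxifen stimulation.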 An outline of the steps:
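Activity: caspase-3/7 induction, NIH 3T3 cells, 16 hr treatment at 37°C, luminescent Caspase-Glo detection; AC50 via Hill equation.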

A short description of assay [18]: Cellular Toxicity (caspase-3) Renal Proximal Tubule (AID 667).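 Note: cells exposed to compound for 16 hours at 37 °C before detection; 0% = DMSO basal and 100% = 10 µM staurosporine.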 A digest of the protocol: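 Freshly isolated primary rat kidney proximal tubule cells, 1000/well, treated 16 hr at 37 °C, then Caspase-Glo 3/7 luminescence after 1 hr. Normalized to DMSO and 10 uM staurosporine; AC50 from Hill fit.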
The nature of assay [19]: Confirmation and Secondary Assay for Modulators of Hemoglobin Beta Chain Splicing at IVS2 654 locus (AID 910).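 Note: HeLa cells stably carrying EGFP split by mutant beta-globin IVS2-654 intron; per-well total GFP intensity by laser scanning cytometry after 2-day treatment; % of control where 0% means no effect.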 A digest of the protocol:
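Readout: per-well total peak green fluorescence (488 nm ex, 500–520 nm em) from objects 5–250 µm, reflecting correct splicing of an EGFP-654 reporter. Compounds were applied for 2 days at 37 °C to overnight-plated HeLa EGFP-654 cells; controls were DMSO and 500 nM IVS2-654 PNA.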

Assay [20] in a line: Cell Viability - LYMP2-001 (AID 921).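 Note: cells exposed to compound for 24 h at 37 °C; 0% = DMSO only and full inhibition = tetraoctylammonium bromide control wells; nearly all actives have a fitted effect of over 70% in size.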 A digest of the protocol:
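Human lymphoblastoid LYMP2-001 cells, 2500 per well, in complete medium, treated 24 h at 37 C. Viability from cellular ATP by CellTiter-Glo luminescence; AC50 from Hill-equation fits of qHTS concentration-response.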

The nature of assay [21]: Confirmation and Secondary Assay for Modulators of Hemoglobin Beta Chain Splicing at IVS2 705 locus (AID 930).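 Note: HeLa cells stably expressing the EGFP-705 splicing reporter; % of control where 0% means no effect.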 A digest of the protocol: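 Restored EGFP fluorescence after 2-day compound exposure reports splicing correction in IVS2-705 EGFP reporter HeLa cells; positive control was 500 nM splice-blocking PNA oligo. Signal measured as well total peak GFP intensity (488 nm excitation).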

The nature of assay [22]: MultiTox-Fluor Cytotoxicity Assay - LYMP1-001 - Dead Cells (AID 946).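 Note: 0% = DMSO and 100% = tetraoctylammonium bromide.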 A digest of the protocol:
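AC50 from Hill fit of concentration-response; data normalized to DMSO (basal) and 15 uM tetraoctylammonium bromide (100%). LYMP1-001 lymphoblastoid cells, 2500/well, 16 hr compound at 37 C; dead-cell protease fluorescence, Ex/Em 485/520.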

The nature of assay [23]: MultiTox-Fluor Cytotoxicity Assay - LYMP1-001 - Live Cells (AID 947).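 Note: 0% = DMSO only and full inhibition = tetraoctylammonium bromide control.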

With `Oc1c(Cl)c(Cl)c(Cl)c(Cl)c1Cl`, the Potency is greater than 92 µM in assay [1], 47.6 µM (active) in assay [2], greater than 92 µM in assay [3] and greater than 92 µM in assay [4]. Besides, in assay [5], the activity change, negative = cytotoxicity was -109% (active). In addition, the call in [6], in assay [7], in [8], in assay [9], in [10] and in assay [11] was inactive. The call in assay [12], in [13], in assay [14], in assay [15], in assay [16] and in assay [17] was inactive. For the same compound, the call in assay [18], in assay [20], in [21] and in [23] was inactive. The Potency result in assay [19] and in [22] was “inactive” in each case.

These data come from PubChem BioAssay (NCATS).
